# Compound activity from PubChem.
# Only some compounds are listed: those with a hit (about 4.4% of all), similar ones and a draw of the others.
# USP1-UAF1 inh: inhibitors of human USP1/UAF1 deubiquitinase | recombinant USP1/UAF1, Ub-Rhodamine cleavage fluorescence | 390,000 compounds, 0.23% hits | O94782 | Potency, µM (highest dose often 57.1 µM), hits mostly inhibitors; active = well fitted inhibition curve with a large enough effect; inconclusive = small, poorly fitted or top-dose-only effect; inactive = no such curve, though single readings can be large or run the other way; note: nearly all actives have a fitted effect of over 60% in size
#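 High-throughput fluorogenic screen: 1nM USP1/UAF1 complex, Ub-Rho substrate 150nM final, 50mM HEPES pH 7.8 with 0.5mM EDTA, 0.1 mg/ml BSA, 1mM TCEP and 0.01% Tween-20.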
# D1 PAM: human D1 dopamine receptor positive modulation. P21728. HEK293 TREx D1 cells, calcium flux, dopamine EC20 potentiation. potentiation, % at 10 µM. 360,000 compounds, 0.036% hits. AID 504651; in the data active = potentiation above about 30%
# TRHR agonist: TRH receptor (human) agonism; TRHR cells, calcium flux fluo-8, FDSS agonist mode; 360,000 compounds, 0.18% hits; activation, % at 2 µM; P34981
#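 Fluo-8-loaded TRHR cells; 10 s baseline, compound added, kinetic Ca2+ fluorescence read 1/s, agonist mode.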
# D1 ag: human D1 receptor agonism | activation, % at 2 µM | P21728 | 360,000 compounds, 1% hits | HEK293 T-REx D1 cells, calcium flux, agonist mode
#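 Tetracycline-induced HEK293 TREx D1 cells, force-coupled to calcium signalling, were dye-loaded with a no-wash calcium kit. Compound was pin-added after a 10 s baseline. Fluorescence was read kinetically at 1 cycle/s for 180 s, with calcium rises flagged as agonism.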
# D1 antag: antagonists of human D1 dopamine receptor; AID 504652; activity change, negative = inhibition, % at 10 µM; P21728; HEK293 TREx D1 cells, calcium flux, dopamine EC80; hits give low values; 360,000 compounds, 3.2% hits; in the data active = activity change below about -30%
#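 Calcium flux readout: force-coupled, inducible Hek293 Trex D1 line, cells induced overnight at 30 C with tetracycline, dye-loaded 30–90 min at RT. Antagonism scored against EC80 dopamine challenge given 180 s after compound.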
# TRHR enhancer: allosterically enhances the human TRH receptor. P34981. AID 493056. enhancement, % at 2 µM. 360,000 compounds, 0.66% hits. TRHR cells, fluo-8 calcium fluorescence, EC20 TRH enhancement; in the data active = enhancement above about 30%
#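 TRHR-expressing cells loaded with fluo-8 calcium dye were read kinetically (ex 480/em 530) during compound addition, then stimulated with an EC20 of TRH (10 nM final). Enhancement of the Gq-mediated intracellular calcium response was scored.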
# A number is an active result; - = inactive; ? = inconclusive; . = no result given. Cut-off read from the data, not from the text of the source, unless noted: active = activation above about 30%; inactive = the rest.
SMILES,USP1-UAF1 inh,D1 PAM,TRHR agonist,D1 ag,D1 antag,TRHR enhancer
COc1ccc(-c2oc3ccccc3c2C#CC(C)(C)O)cc1,-,-,-,-,.,31.0
Cc1cccc(Cl)c1OCCN1CCCC1,-,-,-,-,-40.8,-
COc1cc(C)ccc1OCCCOc1ccccc1Cl,-,-,-,-,-,-
Cc1cccc(N2C(=O)N(Cc3ccc(C(C)(C)C)cc3)c3ccccc3S2(=O)=O)c1,-,-,-,-,-47.6,-
O=c1c2cc(Br)ccc2nc(-c2cccc(C(F)(F)F)c2)n1O,-,-,-,62.1,-,-
Cc1ccc(NC(=O)CSC2=NN3CCCC(=O)N=C3S2)cc1Cl,?,.,-,-,-39,-
CCN(CC)C(=O)c1ccc2c(c1)N(Cc1ccccc1)C(=O)CS2=O (configuration not stated),-,-,-,-,-,32.9
Cc1ccc(CNC(=O)CN2C(=O)C3CCCCN3c3ccc(C(=O)N(C)C)cc32)cc1 (configuration not stated),-,-,-,-,-,-
O=C(Cc1cccc([N+](=O)[O-])c1)Nc1ccccc1,-,.,.,.,.,.
C1=C(CCNc2ncnc3c2[nH]c2ccccc23)CCCC1,-,-,-,-,-34,-
Cc1ccc(CNC(=O)c2cc(=O)c3ccc(C)cc3o2)cc1,-,-,-,-,-,-
Clc1cnc(N/N=C/c2ccncc2)c(Cl)c1,-,-,-,-,-,-
O=C(Cn1c(SCc2ccccc2F)nc2cccnc21)Nc1ccc(F)c(Cl)c1,-,-,-,-,-,36.0
COc1cc(/C=C(\C#N)c2nc3c(s2)CCCC3)ccc1O,.,-,40,60,-,-
Nn1cnc2c([nH]c3ccccc32)c1=O,-,-,-,-,-32,-
O=[N+]([O-])c1ccccc1N/N=C/c1c[nH]c2ccccc12,-,-,-,-,-70.8,-
Cc1ccccc1NC(=O)CCn1nc(-c2ccc(Cl)cc2)c2ccccc2c1=O,-,-,-,-,-,37
BrC(=C\c1ccccc1)/C=N/N1CCN(c2ccccn2)CC1,-,-,-,-,-32,-
O=C(Cc1ccccc1)Nc1cccc(N2CCCC2)c1,-,-,-,-,-35,-
C=CCNC(=O)c1onc(CSc2cccc3ccccc23)c1C(=O)O,-,-,-,-,-,32.5
CCS(=O)(=O)c1nc2ccccc2n1CC(=O)Nc1ccccc1C(=O)OC,-,-,-,-,-,-
CNC(=S)Nc1ccc(Cc2ccncc2)cc1,-,-,-,-,-,-
Cc1ccc(CNC(=O)CN(C)S(=O)(=O)c2ccc(Br)s2)cc1,-,-,-,-,-,-
Cc1oc2c(cc(NS(=O)(=O)c3ccc(F)cc3)c3ccccc32)c1C(=O)O,?,.,-,-,-,-
CN(c1ccc(Cl)cc1)S(=O)(=O)c1nnc(NC(=O)C2CCCCC2)s1,-,-,-,-,-,-
SMILES,USP1-UAF1 inh,D1 PAM,TRHR agonist,D1 ag,D1 antag,TRHR enhancer
CNC(=S)N(C)/N=C1/C(=O)N(Cc2c(Cl)cccc2Cl)c2ccccc21,-,-,-,-,-34,-
Nc1nc(N2CCCCC2)c(C=O)c(N2CCCCC2)n1,-,-,-,-,-36,-
CCCCCCCCCC(=O)N1c2ccccc2NC(=O)C1CC(=O)Nc1ccc(C(=O)O)cc1 (configuration not stated),-,-,-,39,-,-
COc1ccc(N2CCN(C3CCCCC3NS(=O)(=O)c3ccc(Cl)cc3)CC2)cc1 (configuration not stated),-,-,-,-,-,-
Cc1ccc2c(c1)N(C(=O)CCC(=O)N1CCN(c3ccccc3)CC1)CCO2,-,-,-,-,-50,-
CC(NC1=CC(=O)c2cccnc2C1=O)C(O)c1ccccc1 (configuration not stated),5.6µM,.,.,.,.,.
CC1CCN(CCCOc2ccc(Cl)cc2Br)CC1,-,-,-,-,-,-
